# Reference: PubChem BioAssay (NCATS)
# Where “and” joins values, the source holds several entries; their conditions need not be identical. Identical values can stand only once. A number with no mark means an inactive call. Records with an inconclusive call do not appear. Entries that show only a call come without a potency. Calls of active or inactive are those of the source. Calls come from the whole dose curve; as a rule, active = well fitted curve in the direction sought with a large enough effect; inconclusive = small, poorly fitted or top-dose-only effect, or another doubt; inactive = no such curve, though single readings can be large; an effect the other way counts as inactive or inconclusive.
# What was measured:
# [1] = Primary qHTS for inhibitors of nuclear receptor binding SET domain protein 2 (NSD2) in an RCH-ACV wild type WT cells (2C) (AID 1645877); note: nearly all actives have a fitted effect of over 70% in size; note: potency is the fitted concentration of half-maximal effect
# [2] = target: Glutathione peroxidase 1 (Homo sapiens) (UniProt P07203); assay: Primary qHTS Assay for Inhibitors of Recombinant Selenoprotein Glutathione Peroxidase 1 (GPX1) (AID 1845191); note: nearly all actives have a fitted effect of over 65% in size; note: potency is the fitted concentration of half-maximal effect
# Chain of Glutathione peroxidase 1 (Homo sapiens) (P07203 whole entry, looked up): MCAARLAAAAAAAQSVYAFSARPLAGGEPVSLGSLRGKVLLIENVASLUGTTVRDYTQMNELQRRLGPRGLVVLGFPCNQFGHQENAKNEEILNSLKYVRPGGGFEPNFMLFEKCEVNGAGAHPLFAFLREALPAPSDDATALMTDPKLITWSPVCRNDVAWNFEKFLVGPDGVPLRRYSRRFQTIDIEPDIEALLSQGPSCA
# Outline: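 GR-coupled readout: NADPH consumption tracked by fluorescence, ex 340/em 450 nm, at t=0 and after 15 min at RT. Final mix 10 nM GPX1, 1 mM GSH, 0.5 mM CHP, 0.5 mM NADPH, 100 nM GR, 0.01% BSA, following 30 min enzyme–compound preincubation.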
# [3] = target: Phospholipid hydroperoxide glutathione peroxidase GPX4 (Homo sapiens) (UniProt P36969); assay: Primary qHTS Assay for Inhibitors of Recombinant Selenoprotein Glutathione Peroxidase 4 (GPX4) (AID 1845192); note: nearly all actives have a fitted effect of over 65% in size
# Chain of Phospholipid hydroperoxide glutathione peroxidase GPX4 (Homo sapiens) (P36969 whole entry, looked up): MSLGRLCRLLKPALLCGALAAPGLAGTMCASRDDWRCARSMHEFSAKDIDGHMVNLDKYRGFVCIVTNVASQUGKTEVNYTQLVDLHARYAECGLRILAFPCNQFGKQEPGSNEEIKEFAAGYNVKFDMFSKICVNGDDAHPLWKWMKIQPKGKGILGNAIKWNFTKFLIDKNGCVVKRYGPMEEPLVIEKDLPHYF
# Outline: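 Steps: GPX4 plus compound, 30 min RT; add GR/GSH/NADPH master mix; start with cumene hydroperoxide; read 340/450 nm fluorescence at 0 and 15 min. Finals were 200 nM GPX4, 1 mM GSH, 0.5 mM CHP, 0.5 mM NADPH, 100 nM GR.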
# [4] = Primary fluorescence-based thiol-reactive (MSTI) qHTS assay for identification of artifact compounds. (AID 1845221);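 note: series mostly up to about 54 µM; thiol-reactive compounds lower the probe fluorescence signal; nearly all actives have a fitted effect of over 65% in size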
# Outline: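 A multi-concentration qHTS design tested compounds against 4 uM MSTI, pH 7.4 phosphate-buffered saline. Plates were protected from light for 1 h at room temperature before imaging fluorescence.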
# [5] = system: Nanoluciferase (engineered Oplophorus gracilirostris luciferase); assay: Primary Nanoluciferase (NLuc) qHTS assay for identification of artifact compounds. (AID 1845222);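 note: NLuc secreted into diluted conditioned medium of S16 cells; series mostly up to about 54 µM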
# Outline: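 qHTS format, against NLuc in S16 cell-conditioned medium. Nano-Glo substrate 1:100 was added after 15 min at room temperature. Luminescence was taken after a further 5 min.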
# [6] = Primary redox qHTS assay for identification of artifact compounds. (AID 1845223)
# Outline: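 Redox-cycling detection via DTT (250 uM final) oxidation coupled to Amplex Red (25 uM)/HRP (250 mU/mL) in HBSS. 15 min preincubation plus 30 min after DTT, room temperature. Ex/Em 525/598 nm; 4-parameter Hill fit against DMSO and 10 uM DA3003.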
# [7] = target: Luciferin 4-monooxygenase (Photinus pyralis) (UniProt P08659); assay: Primary firefly luciferase (FLuc) qHTS assay for identification of artifact compounds. (AID 1845220); note: nearly all actives have a fitted effect of over 60% in size
# Outline: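 Titrated compounds were incubated 15 min at RT, protected from light, with luciferin and ATP at 10 uM; reaction started with 10 nM FLuc, luminescence imaged at 5 min, and concentration-response fitted by Hill equation.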
SMILES,Potency [1],Potency [2],Potency [3],Potency [4],Potency [5],Potency [6],Potency [7]
C/C1=C\CC[C@]2(C)O[C@@H]2[C@H](O)[C@H](C(C)C)[C@H](OC(=O)/C=C/c2ccccc2)C1,inactive,inactive,inactive,inactive,inactive,inactive,–
CC(C)(C)C(=O)CN1C(=O)[C@H](NC(=O)Nc2cccc(C(=O)O)c2)CN(C2CCCCC2)c2ccccc21,inactive,inactive,–,inactive,inactive,inactive,inactive
CO[C@@H](C)Cn1c(=O)n(C)c2cnc3ccc(-c4cncc(C(C)(C)O)c4)cc3c21,0.166 µM (active),inactive,–,inactive,inactive,inactive,inactive
CC1COC(Nc2ccc3ncnc(Nc4ccc(OCc5nccs5)c(Cl)c4)c3c2)=N1 (stereo not drawn),12.9 µM (active),inactive,inactive,inactive,–,inactive,–
COc1ccc(C(=O)n2c(C)c(Cc3cccc(O[C@@H](C)C(=O)O)c3)c3cc(OC(F)(F)F)ccc32)cc1,inactive,inactive,–,inactive,inactive,inactive,inactive
COc1c2c(c(C)c3c1C(=O)OC3)O[C@@]1(C)CCC3(C(C)(C)O)OC(=O)CC[C@]3(C)[C@H]1C2 (stereo partly drawn),inactive,inactive,inactive,inactive,inactive,inactive,–
C#CC[C@H](c1nc2cc(Cl)ccc2c(=O)n1Nc1ccccc1)N(CCCN)C(=O)c1cccc(Cl)c1F,0.332 µM (active),inactive,–,inactive,inactive,inactive,inactive
Cn1nnc(-c2ccc(-c3ccc(N4C[C@H](CO)OC4=O)cc3F)cn2)n1,inactive,inactive,inactive,inactive,inactive,inactive,–
C=CC[C@]12C[C@@H](OC)C(=O)C(OC)=C1O[C@@H](c1cc(OC)c3c(c1)OCO3)[C@@H]2C,inactive,inactive,inactive,inactive,inactive,inactive,–
CNC(=S)NS(=O)(=O)c1cc(CCNC(=O)c2cc(Cl)ccc2OC)ccc1OC,inactive,12.8 µM (active),–,inactive,–,inactive,inactive
CCCC1(c2ccccc2)NC(=O)N(CC(=O)N(C)Cc2c(F)cccc2Cl)C1=O (stereo not drawn),inactive,inactive,inactive,inactive,inactive,inactive,–
CO/N=C(/C(=O)N[C@@H]1C(=O)N2C(C(=O)O)=C(Cn3ccc(=N)n3CCO)CS[C@H]12)c1csc(N)n1,inactive,8.06 µM (active),–,–,inactive,inactive,inactive
NC(=O)[C@H]1CCS[C@@H]2C[C@]3(CCCN3C(=O)Cc3ccc(NC(=O)COc4ccc(Cl)cc4Cl)cc3)C(=O)N12,5.25 µM (active),inactive,inactive,inactive,inactive,inactive,–
CN[C@H](CC(C)C)C(=O)N[C@H]1C(=O)N[C@@H](CC(N)=O)C(=O)N[C@H]2C(=O)N[C@H]3C(=O)N[C@H](C(=O)N[C@H](C(=O)O)c4cc(O)cc(O)c4-c4cc3ccc4O)[C@H](O[C@H]3C[C@](C)(N)[C@@H](O)[C@H](C)O3)c3ccc(c(Cl)c3)Oc3cc2cc(c3O[C@@H]2O[C@H](CO)[C@@H](O)[C@H](O)[C@H]2O[C@H]2C[C@](C)(NCc3ccc(-c4ccc(Cl)cc4)cc3)[C@@H](O)[C@H](C)O2)Oc2ccc(cc2Cl)[C@H]1O,inactive,inactive,inactive,–,inactive,inactive,–
Nc1ccc(/C=C/C(=O)NCc2cc3cc(-c4ccc(C(=O)N5CCC(F)(F)CC5)cc4)cc(-c4ccc(F)cc4)c3o2)cn1,332 nM (active) and 206 nM (active),inactive,–,–,inactive,inactive,inactive
CC1(C)CC2C=C(C(=O)O)C3COC(=O)C(O)(CO)C23C1 (stereo not drawn),inactive,inactive,inactive,–,inactive,inactive,–
C=C(C)C(=O)O[C@H]1CC2=CC(C/C(C)=C\[C@H]3OC(=O)C(=C)[C@H]13)OC2=O (stereo partly drawn),3.58 µM (active),inactive,–,inactive,inactive,inactive,inactive
O=C(OC[C@H]1O[C@H](O[C@]2(CO)O[C@H](CO)[C@@H](O)[C@@H]2O)[C@H](O)[C@@H](O)[C@@H]1O)c1ccccc1,inactive,inactive,inactive,inactive,inactive,inactive,–
Cc1ccccc1NC(=O)Nc1ccc(CC(=O)N(C)[C@@H](CC(C)C)C(=O)NCC[C@H](NC(=O)[C@@H]2CCCN2S(=O)(=O)c2cc(Cl)cc(Cl)c2)C(=O)O)cc1,inactive,inactive,inactive,–,inactive,inactive,–
C[C@H]1O[C@@H](O[C@H]2CC[C@@]3(C)C(CC[C@]4(C)C3CC=C3C5CC(C)(C)CC[C@]5(C(=O)O)CC[C@]34C(=O)O)C2(C)C)[C@H](O)[C@@H](O)[C@@H]1O (stereo partly drawn),inactive,inactive,inactive,–,inactive,inactive,–
O=C(NCc1cccc(O)c1)Nc1nc(-c2ccncc2)cs1,2.35 µM (active),inactive,inactive,inactive,inactive,inactive,–
c1ccc(-c2csc(N3CCOCC3)n2)cc1,inactive,inactive,inactive,–,inactive,inactive,–
C[C@H](O)[C@H](O)/C=C/c1cccc(O)c1CO,inactive,inactive,inactive,–,inactive,inactive,–
